# Source: PubChem BioAssay (NCI)
# Several values for one entry are separate records, joined by “and”; a condition that tells them apart may be missing. Equal entries are not always repeated. The panel holds about 79,000 compounds, 15% with a hit somewhere; the sample as a whole holds those more often. Some structures have more than one record in an assay (separate samples or runs), and their calls can disagree. Activity calls are given as the source filed them. Rule as the data show it: active = growth inhibition above about 70%; inactive = the rest.
# How the values were obtained:
# [1] = NCI Yeast Anticancer Drug Screen. Data for the rad50 strain (AID 155);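 also: 0% = growth of vehicle-only cultures of the same strain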; conditions: S. cerevisiae rad50 strain growth inhibition, stronger effect = higher value
# Procedure, shortened: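 DNA repair mutant yeast, compound exposure, growth read-out; inhibition is taken relative to vehicle.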
# [2] = NCI Yeast Anticancer Drug Screen. Data for the mec2-1 strain (AID 157); conditions: S. cerevisiae mec2-1 strain, stronger effect = higher value
# Procedure, shortened: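 Growth inhibition is read against vehicle-treated controls after compound exposure of the mec2-1 yeast strain, which is defective in DNA damage repair or cell cycle control.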
# [3] = NCI Yeast Anticancer Drug Screen. Data for the sgs1 mgt1 strain (AID 161);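 also: 0% = growth of cultures given vehicle only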; conditions: S. cerevisiae sgs1 mgt1 strain, stronger effect = higher value
# Procedure, shortened: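 Compounds are added to genetically altered yeast, and growth is compared with cultures given vehicle alone to give percent inhibition.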
# [4] = NCI Yeast Anticancer Drug Screen. Data for the cln2 rad14 strain (AID 165);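 also: 0% = growth equal to vehicle treated cultures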; conditions: S. cerevisiae cln2 rad14 strain, stronger effect = higher value
# Procedure, shortened: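 Growth inhibition, relative to vehicle-treated controls, is the read-out. The test organism is a yeast strain with defined genetic alterations, cln2 rad14.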
# [5] = NCI Yeast Anticancer Drug Screen. Data for the bub3 strain (AID 167); conditions: S. cerevisiae bub3 mutant strain, stronger effect = higher value
# Procedure, shortened: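 In this screen, a yeast mutant lacking normal mitotic checkpoint function is challenged with compound. Relative growth versus vehicle gives the inhibition value.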
# [6] = NCI Yeast Anticancer Drug Screen. Data for the mlh1 rad18 strain (AID 175); conditions: S. cerevisiae mlh1 rad18 strain growth inhibition, stronger effect = higher value
# Procedure, shortened: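 Cells of a genetically altered yeast strain, deficient in DNA damage repair, were treated with compound. Their growth was then compared with that of vehicle-treated cultures to give inhibition.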
# [7] = NCI Yeast Anticancer Drug Screen. Data for the wt1 strain (AID 149);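 also: 0% = growth of vehicle-treated wt1 cultures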; conditions: S. cerevisiae wt1 strain (SPY 50644) growth inhibition, stronger effect = higher value
# Procedure, shortened: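 wt1 strain grown with compound or vehicle; inhibition taken from the growth difference.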
# [8] = NCI Yeast Anticancer Drug Screen. Data for the rad14 strain (AID 159);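 also: 0% = growth of vehicle-treated control cultures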; conditions: S. cerevisiae rad14 strain growth inhibition, stronger effect = higher value
# Procedure, shortened: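 DNA repair-defective yeast, compound-exposed; % growth inhibition derived by comparison with vehicle-treated controls.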
# [9] = NCI Yeast Anticancer Drug Screen. Data for the CLN2oe strain (AID 163);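 also: 0% = growth of vehicle-only control cultures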; conditions: S. cerevisiae CLN2oe strain, stronger effect = higher value
# Procedure, shortened: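 Compound-treated yeast; growth vs vehicle ctrl = % inhibition. Genetically altered strain (cell-cycle control).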
# [10] = NCI Yeast Anticancer Drug Screen. Data for the wt2 strain (AID 169);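 also: 0% = growth of vehicle-treated yeast cultures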; conditions: S. cerevisiae wt2 strain growth inhibition, stronger effect = higher value
# Procedure, shortened: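 Compound exposure of yeast; growth compared with vehicle controls; inhibition reported.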
# [11] = NCI Yeast Anticancer Drug Screen. Data for the mlh1 strain (AID 171);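 also: 0% = growth of vehicle-treated control cultures of the same strain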; conditions: S. cerevisiae mlh1 strain growth inhibition, stronger effect = higher value
# Procedure, shortened: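 Compounds are applied to a genetically altered yeast strain, and its growth is compared with that of vehicle-treated cultures to give percent inhibition.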
# [12] = NCI Yeast Anticancer Drug Screen. Data for the sgs1 strain (AID 173);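 also: 0% = growth of vehicle-only control cultures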; conditions: S. cerevisiae sgs1 mutant, stronger effect = higher value
# Procedure, shortened: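 Compounds applied to genetically altered yeast; growth compared with vehicle-treated cultures to give % inhibition.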
# [13] = NCI Yeast Anticancer Drug Screen. Data for the rad18 strain (AID 177); conditions: S. cerevisiae rad18 mutant growth inhibition, stronger effect = higher value
# Procedure, shortened: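 Compounds are applied to a repair-deficient yeast strain, and growth is compared with that of vehicle-treated cultures to give percent inhibition.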
# [14] = at 5.0 µM (retest, dose inferred, filed as 0.5)
# [15] = at 50.0 µM (retest, dose inferred, filed as 5.0)
smiles,measurement,setting,value
O=C(O)c1ccccc1.[Ag],growth inhibition,[1]; at 1.2 µM,95% (active)
same,growth inhibition,[1]; at 3.7 µM,101% (active)
same,growth inhibition,[1]; [14],97% (active) and 58% (inactive)
same,growth inhibition,[1]; at 11.0 µM,99% (active)
same,growth inhibition,[1]; at 33.0 µM,99% (active)
same,growth inhibition,[1]; [15],99% (active) and 98% (active)
same,growth inhibition,[1]; at 50.0 µM,90.8% (active) and 91.2% (active)
same,growth inhibition,[1]; at 100.0 µM,99% (active)
same,growth inhibition,[2]; at 1.2 µM,89% (active)
same,growth inhibition,[2]; at 3.7 µM,101% (active)
same,growth inhibition,[2]; [14],95% (active) and 60% (inactive)
same,growth inhibition,[2]; at 11.0 µM,99% (active)
same,growth inhibition,[2]; at 33.0 µM,99% (active)
same,growth inhibition,[2]; [15],99% (active)
same,growth inhibition,[2]; at 50.0 µM,93.2% (active) and 93% (active)
same,growth inhibition,[2]; at 100.0 µM,99% (active)
same,growth inhibition,[3]; [14],99% (active) and -5% (inactive)
same,growth inhibition,[3]; [15],98% (active) and 99% (active)
same,growth inhibition,[3]; at 50.0 µM,93.1% (active) and 93.5% (active)
same,growth inhibition,[4]; [14],36% (inactive) and 39% (inactive)
same,growth inhibition,[4]; [15],97% (active) and 100% (active)
same,growth inhibition,[4]; at 50.0 µM,91.6% (active) and 91.4% (active)
same,growth inhibition,[5]; at 1.2 µM,93% (active)
same,growth inhibition,[5]; at 3.7 µM,101% (active)
same,growth inhibition,[5]; [14],100% (active) and -1% (inactive)
same,growth inhibition,[5]; at 11.0 µM,99% (active)
same,growth inhibition,[5]; at 33.0 µM,99% (active)
same,growth inhibition,[5]; [15],98% (active) and 99% (active)
same,growth inhibition,[5]; at 50.0 µM,91.5% (active)
same,growth inhibition,[5]; at 100.0 µM,99% (active)
same,growth inhibition,[6]; [14],99% (active) and 40% (inactive)
same,growth inhibition,[6]; [15],99% (active) and 100% (active)
same,growth inhibition,[6]; at 50.0 µM,90.8% (active) and 91.3% (active)
CCN(CCCl)CCCCNc1c2ccccc2nc2ccc(OC)cc12,growth inhibition,[7]; at 1.2 µM,3% (inactive)
same,growth inhibition,[7]; at 3.7 µM,8% (inactive)
same,growth inhibition,[7]; at 11.0 µM,32% (inactive)
same,growth inhibition,[7]; at 33.0 µM,74% (active)
same,growth inhibition,[7]; at 100.0 µM,95% (active)
same,growth inhibition,[1]; at 1.2 µM,38% (inactive)
same,growth inhibition,[1]; at 3.7 µM,64% (inactive)
same,growth inhibition,[1]; [14],46% (inactive)
same,growth inhibition,[1]; at 11.0 µM,84% (active)
same,growth inhibition,[1]; at 33.0 µM,91% (active)
same,growth inhibition,[1]; [15],46% (inactive)
same,growth inhibition,[1]; at 50.0 µM,85.8% (active)
same,growth inhibition,[1]; at 100.0 µM,95% (active)
same,growth inhibition,[2]; at 1.2 µM,9% (inactive)
same,growth inhibition,[2]; at 3.7 µM,18% (inactive)
same,growth inhibition,[2]; [14],26% (inactive)
same,growth inhibition,[2]; at 11.0 µM,48% (inactive)
same,growth inhibition,[2]; at 33.0 µM,94% (active)
same,growth inhibition,[2]; [15],26% (inactive)
same,growth inhibition,[2]; at 50.0 µM,74.2% (active)
same,growth inhibition,[2]; at 100.0 µM,97% (active)
same,growth inhibition,[8]; at 1.2 µM,4% (inactive)
same,growth inhibition,[8]; at 3.7 µM,17% (inactive)
same,growth inhibition,[8]; at 11.0 µM,80% (active)
same,growth inhibition,[8]; at 33.0 µM,95% (active)
same,growth inhibition,[8]; at 100.0 µM,98% (active)
same,growth inhibition,[3]; [14],60% (inactive)
same,growth inhibition,[3]; [15],60% (inactive)
same,growth inhibition,[3]; at 50.0 µM,72.1% (active)
same,growth inhibition,[9]; at 1.2 µM,8% (inactive)
same,growth inhibition,[9]; at 3.7 µM,33% (inactive)
same,growth inhibition,[9]; at 11.0 µM,57% (inactive)
same,growth inhibition,[9]; at 33.0 µM,78% (active)
same,growth inhibition,[9]; at 100.0 µM,95% (active)
same,growth inhibition,[4]; [14],24% (inactive)
same,growth inhibition,[4]; [15],24% (inactive)
same,growth inhibition,[4]; at 50.0 µM,77.9% (active)
same,growth inhibition,[5]; at 1.2 µM,-21% (inactive)
same,growth inhibition,[5]; at 3.7 µM,-14% (inactive)
same,growth inhibition,[5]; [14],-15% (inactive)
same,growth inhibition,[5]; at 11.0 µM,38% (inactive)
same,growth inhibition,[5]; at 33.0 µM,82% (active)
same,growth inhibition,[5]; [15],-15% (inactive)
same,growth inhibition,[5]; at 50.0 µM,60.9% (inactive)
same,growth inhibition,[5]; at 100.0 µM,94% (active)
same,growth inhibition,[10]; at 1.2 µM,4% (inactive)
same,growth inhibition,[10]; at 3.7 µM,13% (inactive)
same,growth inhibition,[10]; at 11.0 µM,38% (inactive)
same,growth inhibition,[10]; at 33.0 µM,82% (active)
same,growth inhibition,[10]; at 100.0 µM,95% (active)
same,growth inhibition,[11]; at 1.2 µM,4% (inactive)
same,growth inhibition,[11]; at 3.7 µM,16% (inactive)
same,growth inhibition,[11]; at 11.0 µM,51% (inactive)
same,growth inhibition,[11]; at 33.0 µM,70% (active)
same,growth inhibition,[11]; at 100.0 µM,96% (active)
same,growth inhibition,[12]; at 1.2 µM,46% (inactive)
same,growth inhibition,[12]; at 3.7 µM,69% (inactive)
same,growth inhibition,[12]; at 11.0 µM,82% (active)
same,growth inhibition,[12]; at 33.0 µM,90% (active)
same,growth inhibition,[12]; at 100.0 µM,96% (active)
same,growth inhibition,[6]; [14],18% (inactive)
same,growth inhibition,[6]; [15],18% (inactive)
same,growth inhibition,[6]; at 50.0 µM,69.5% (inactive)
same,growth inhibition,[13]; at 1.2 µM,66% (inactive)
same,growth inhibition,[13]; at 3.7 µM,80% (active)
same,growth inhibition,[13]; at 11.0 µM,90% (active)
same,growth inhibition,[13]; at 33.0 µM,94% (active)
same,growth inhibition,[13]; at 100.0 µM,95% (active)
CCc1cc2c(cc1O)C(C)(C)CCC2(C)C,growth inhibition,[1]; [14],-1% (inactive)
same,growth inhibition,[1]; [15],7% (inactive)
same,growth inhibition,[1]; at 50.0 µM,98% (active)
same,growth inhibition,[2]; [14],-2% (inactive)
same,growth inhibition,[2]; [15],-7% (inactive)
same,growth inhibition,[2]; at 50.0 µM,97.8% (active)
same,growth inhibition,[3]; [14],-3% (inactive)
same,growth inhibition,[3]; [15],7% (inactive)
same,growth inhibition,[3]; at 50.0 µM,52.5% (inactive)
same,growth inhibition,[4]; [14],5% (inactive)
same,growth inhibition,[4]; [15],10% (inactive)
same,growth inhibition,[4]; at 50.0 µM,98% (active)
same,growth inhibition,[5]; [14],3% (inactive)
same,growth inhibition,[5]; [15],18% (inactive)
same,growth inhibition,[5]; at 50.0 µM,43% (inactive)
Cc1cc(N=Nc2ccccc2C)ccc1N,growth inhibition,[1]; [14],34% (inactive) and 23% (inactive)
same,growth inhibition,[1]; [15],44% (inactive) and 96% (active)
same,growth inhibition,[1]; at 50.0 µM,91.4% (active) and 88.5% (active)
same,growth inhibition,[2]; [14],46% (inactive) and 23% (inactive)
same,growth inhibition,[2]; [15],52% (inactive) and 99% (active)
same,growth inhibition,[2]; at 50.0 µM,93% (active) and 91.7% (active)
same,growth inhibition,[3]; [14],-4% (inactive) and 31% (inactive)
same,growth inhibition,[3]; [15],99% (active) and 96% (active)
same,growth inhibition,[3]; at 50.0 µM,93.5% (active) and 89.3% (active)
same,growth inhibition,[4]; [14],41% (inactive) and 20% (inactive)
same,growth inhibition,[4]; [15],98% (active) and 96% (active)
same,growth inhibition,[4]; at 50.0 µM,91.1% (active) and 91.5% (active)
same,growth inhibition,[5]; [14],12% (inactive) and 41% (inactive)
same,growth inhibition,[5]; [15],97% (active) and 99% (active)
same,growth inhibition,[5]; at 50.0 µM,91.5% (active) and 90% (active)
same,growth inhibition,[10]; at 1.2 µM,2% (inactive)
same,growth inhibition,[10]; at 3.7 µM,-7% (inactive)
same,growth inhibition,[10]; at 11.0 µM,4% (inactive)
same,growth inhibition,[10]; at 33.0 µM,96% (active)
same,growth inhibition,[10]; at 100.0 µM,99% (active)
same,growth inhibition,[6]; [14],32% (inactive) and 35% (inactive)
same,growth inhibition,[6]; [15],38% (inactive) and 97% (active)
same,growth inhibition,[6]; at 50.0 µM,90.8% (active) and 91.9% (active)
